Results on 37 compounds are retold here after PubChem BioAssay (EPA / NIEHS).

The structures appear in SMILES notation. Values joined by “and” are separate entries in the source; they are usually repeats but may differ in a detail not shown here. Identical values can stand only once. More than one record can exist for a structure, and the calls need not agree. Active and inactive are the calls of the source. How the source made its calls: active means hit-call score of the fitted dose curve at least 0.9, where 1 is the maximum; inactive means score below 0.9.

What is called AC50 is the concentration at which the activity in the assay is half-maximal.

Aryl hydrocarbon receptor (Homo sapiens), sequence (P35869 whole entry, looked up): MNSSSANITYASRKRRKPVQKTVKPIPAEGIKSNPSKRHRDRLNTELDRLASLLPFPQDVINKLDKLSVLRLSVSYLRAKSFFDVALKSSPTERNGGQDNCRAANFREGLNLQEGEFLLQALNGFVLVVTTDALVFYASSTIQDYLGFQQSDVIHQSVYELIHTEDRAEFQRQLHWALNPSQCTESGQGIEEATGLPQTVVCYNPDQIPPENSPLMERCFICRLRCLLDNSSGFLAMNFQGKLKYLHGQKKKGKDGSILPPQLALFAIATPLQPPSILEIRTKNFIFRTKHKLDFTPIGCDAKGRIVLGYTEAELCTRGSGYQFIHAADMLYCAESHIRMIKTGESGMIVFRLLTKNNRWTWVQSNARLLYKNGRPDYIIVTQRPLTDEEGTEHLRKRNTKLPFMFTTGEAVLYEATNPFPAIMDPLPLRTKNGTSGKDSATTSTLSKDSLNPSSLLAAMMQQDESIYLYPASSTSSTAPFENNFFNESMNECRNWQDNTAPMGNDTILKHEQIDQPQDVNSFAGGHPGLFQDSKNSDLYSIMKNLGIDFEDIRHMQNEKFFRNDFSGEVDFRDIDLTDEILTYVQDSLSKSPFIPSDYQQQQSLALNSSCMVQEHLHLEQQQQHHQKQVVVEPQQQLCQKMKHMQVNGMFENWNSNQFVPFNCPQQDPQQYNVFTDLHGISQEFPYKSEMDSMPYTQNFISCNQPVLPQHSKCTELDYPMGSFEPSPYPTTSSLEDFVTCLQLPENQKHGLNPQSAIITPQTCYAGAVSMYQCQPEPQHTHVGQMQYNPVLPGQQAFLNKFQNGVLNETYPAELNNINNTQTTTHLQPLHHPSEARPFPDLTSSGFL

The experiment has as its target Aryl hydrocarbon receptor (Homo sapiens) (UniProt P35869). Put plainly: ATG_Ahr_CIS: Attagene CIS-FACTORIAL HepG2 Assay for human Aryl Hydrocarbon Receptor (Ahr) (AID 2282930). The note with it: HepG2 AhR cis-factorial reporter transcription; actives raise or lower the signal. As to the method:
ATG_CIS is a cell-based, multiplexed-readout assay that uses HepG2, a human liver cell line, with measurements taken at 24 hours after chemical dosing in a 24-well plate.ATG_Ahr_CIS is one of 52 assay component(s) measured or calculated from the ATG_CIS assay. It is designed to make measurements of mRNA induction, a form of inducible reporter, as detected with fluorescence intensity signals by Reverse transcription polymerase chain reaction (RT-PCR) and Capillary electrophoresis technology.Data from the assay component ATG_Ahr_CIS was analyzed into 1 assay endpoint. This assay endpoint, ATG_Ahr_CIS, was analyzed with bidirectional fitting relative to DMSO as the negative control and baseline of activity. Using a type of inducible reporter, measures of mRNA for gain or loss-of-signal activity can be used to understand the reporter gene at the transcription factor-level as they relate to the gene AHR. Furthermore, this assay endpoint can be referred to as a primary readout, because this assay has produced multiple assay endpoints where this one serves a reporter gene function. To generalize the intended target to other relatable targets, this assay endpoint is annotated to the dna binding intended target family, where the subfamily is basic helix-loop-helix protein.
Human liver HepG2 cells are transiently transfected with multiple reporter transcription units (MRTUs) in 6-well plates using FuGene 6 reagent (Roche; 3 ml FuGene/1 mg DNA). The MRTU constructs are regulated by a cis-regulating element (promoter). […] A major difference between the CIS and TRANS system is that in CIS activities of endogenous TFs are measured, whereas the TRANS assay evaluates changes in activities of exogenous, chimeric NR-Gal4 proteins. […] At the end of 24 hour incubation, total RNA was isolated using TriZol reagent (Invitrogen). The isolated RNA is then reverse-transcribed using oligo(dT) primer and Mo-MLV reverse transcriptase (Invitrogen) with DNAse I (Ambion) treatment for 30 min. The one-tenth of the produced cDNA was amplified by PCR using Taq DNA polymerase (Invitrogen) and two reporter sequence-specific primers. The PCR products were fluorescently labeled by primer extension with 6-arboxyfluorescein (6-FAM) 5'-labeled reporter sequence-specific primer (2 min at 95 C, 20 s at 68 C and 10 min at 72 C) and these products were digested with 5U of HpaI (New England Biolabs) for 2h at 37 C. […] The raw capillary electrophoresis data was processed using Attagraph software (Attagene).
Turning to `CC(=O)CC(C)C`, the compound was called inactive.

Turning to `CNNCc1ccc(C(=O)NC(C)C)cc1`, the outcome was inactive.

On to `CCO[Si](CCC1CCC2OC2C1)(OCC)OCC` (stereo not given), for which the result was inactive.

Turning to `C/C=C/C(=O)C1=C(C)CCCC1(C)C`, the AC50 is 72.2 µM (active).

`NC(=NCCCCCCN=C(N)/N=C(\N)Nc1ccc(Cl)cc1)/N=C(\N)Nc1ccc(Cl)cc1`: the call was inactive and the AC50 is 21.9 µM (active).

Regarding `Oc1c(Cl)cc(Cl)cc1Sc1cc(Cl)cc(Cl)c1O`, the compound was called inactive.

Take `CC(O)COc1ccccc1` (stereo not given): the AC50 is 6.06 µM (active) and the compound was called inactive.

On to `CCc1ccccc1O`, for which the AC50 is 10.3 µM (active).

Consider `C=CC(=O)OCCC(F)(F)C(F)(F)C(F)(F)C(F)(F)C(F)(F)C(F)(F)F`, for which the compound was called inactive.

On to `O=C(Nc1ccc(Cl)c(Cl)c1)c1cc(Cl)cc(Cl)c1O`, for which the AC50 was 0.0441 µM (active).

With `Cn1sccc1=O`, the compound was called inactive.

`CCOC=C(C(=O)OCC)C(=O)OCC`: the call was inactive.

Take `CN(C)c1ccc(C(=C2C=CC(=[N+](C)C)C=C2)c2ccccc2)cc1`: the compound was called inactive.

On to `CCc1cccc(CC)c1N(COC)C(=O)CS(=O)(=O)O`, for which the call was inactive.

On to `O=C(NO)c1ccccc1`, for which the AC50 was 19 µM (active) and 22.3 µM (active); the result was inactive.

As for `c1ccc(CNc2ncnc3c2ncn3C2CCCCO2)cc1` (stereo not given), the AC50 was 57 µM (active).

In the case of `Oc1cc2ccccc2cc1O`, the AC50 was 21.1 µM (active).

For the compound `CC(=O)Nc1ccc(O)cc1`, the outcome was inactive.

Regarding `CCOCCOCC`, the call was inactive.

For the compound `FC(F)(F)C(F)(F)C(F)(F)C(F)(F)I`, the call was inactive.

In the case of `CCCCCc1ccc(O)cc1`, the AC50 is 15 µM (active).

With `O=C(O)C(=O)O`, the outcome was inactive.

As for `O=C1OC2(c3ccccc31)c1cc(I)c(O)c(I)c1Oc1c2cc(I)c(O)c1I`, the AC50 was 15.4 µM (active) and 27.3 µM (active) and 27.9 µM (active).

Regarding `CC(C)CCOCCC(C)C`, the compound was called inactive.

In the case of `CCCCCCCCCCCC(=O)O`, the call was inactive.

For `NS(=O)(=O)O`, the outcome was inactive.

Regarding `CCCCc1oc2ccccc2c1C(=O)c1cc(I)c(OCCN(CC)CC)c(I)c1`, the AC50 is 55.1 µM (active).

In the case of `Nc1ccn([C@@H]2O[C@H](CO)[C@@H](O)C2O)c(=O)n1` (stereo not given in full), the result was inactive.

As to `O=S(=O)(O)c1ccccc1`, the call was inactive.

For `Cc1cc(Cc2cc(C)cc(C(C)(C)C)c2O)c(O)c(C(C)(C)C)c1`, the AC50 is 55.6 µM (active).

As for `CCCCCCOC(=O)c1ccc(O)cc1`, the outcome was inactive.

For `FC(F)(F)C1(F)C(F)(F)C(F)(F)C(F)(F)C1(F)F`, the compound was called inactive.

For `O=S(=O)(c1ccc(OCc2ccccc2)cc1)c1ccccc1O`, the AC50 was 46.8 µM (active).

`CCCCCCCCCCCC[N+](C)(C)CCCCCCCCCCCC`: the call was inactive.

Regarding `CC[N+](CC)(CC)Cc1ccccc1`, the compound was called inactive.

With `O=C1OC(=O)C(F)(F)C1(F)F`, the result was inactive.

For the compound `O=P(O)(O)CCC(F)(F)C(F)(F)C(F)(F)C(F)(F)C(F)(F)C(F)(F)F`, the result was inactive.
